USP8 block – inhibitors of human USP8 deubiquitinase | 4.2% of 47,000 active | inhibition, % at 20 µM | Ubiquitin carboxyl-terminal hydrolase 8 (Homo sapiens), P40818 | purified USP8, Ub-rhodamine cleavage fluorescence, 30 min
UCHL1 inh – inhibitors of human UCHL1 deubiquitinase; inhibition, % at 20 µM; 0.2% of 47,000 active; Ubiquitin carboxyl-terminal hydrolase isozyme L1 (Homo sapiens), P09936; purified UCHL1, Ub-rhodamine cleavage fluorescence; AID 1645859, 2021
USP7 block – inhibitors of human USP7 deubiquitinase. purified USP7, Ub-rhodamine cleavage fluorescence. AID 1645854, 2021. inhibition, % at 20 µM. 0.3% of 47,000 active. Ubiquitin carboxyl-terminal hydrolase 7 (Homo sapiens), Q93009
USP10 block – inhibitors of human USP10 deubiquitinase; Ubiquitin carboxyl-terminal hydrolase 10 (Homo sapiens), Q14694; purified USP10, Ub-rhodamine fluorescence, 60 min; inhibition, % at 20 µM; 1.1% of 47,000 active
Starred values were filed as active, the others as inactive. Shown are actives, neighbours in structure and some others; about 4.6% of the full set was active somewhere. No stated cut-off is given here; in the data, active means inhibition above about 30%; inactive means the rest.

SMILES | USP8 block | UCHL1 inh | USP7 block | USP10 block
Cc1ccccc1SCc1nc2ccccc2c(=O)n1-c1cccc(C(F)(F)F)c1 | 19 | 9 | -14 | 7
Cc1ccc2nc(COC(=O)C(O)(c3ccccc3)c3ccccc3)cc(=O)n2c1 | 40* | 2 | -15 | -2
O=c1c2ccccc2nc(CSc2cccc(Cl)c2Cl)n1-c1ccccc1 | 30* | -2 | 0 | 21
COc1ccccc1-c1cc([C@H]2CN3CC[C@H]2C[C@@H]3CN)n(C)n1 | 54* | -66 | -46 | -9
CN(C)[C@@H]1C(=O)C(C(N)=O)=C(O)[C@@]2(O)C(=O)C3=C(O)c4c(O)cccc4[C@@](C)(O)[C@H]3C[C@@H]12 | 0 | 21 | -74 | -3
CC(=O)C(=O)NC1/C=C(C)/C=C\C(O)C/C=C(C)/C=C\C(O)CC2OC(=O)C1(C)C(=O)C2C (centres undefined) | -104 | -26 | -27 | -8
Cn1cc(NC(=O)c2cc(NC(=O)CN=C(N)N)cn2C)cc1C(=O)NCCC(=N)N | -10 | -2 | 0 | -5
O=C(Nc1nccs1)[C@H]1CN2CCC1C[C@@H]2Cn1cc(-c2ccccc2)nn1 (some centres undefined) | -7 | -3 | 0 | -1
CC12CN3CC(c4ccccc4)(CN(C1)C3(C)C)C2=O | 9 | 1 | 4 | 0
COc1cc(O)cc2c1C(=O)O[C@@H](C)CCCC(=O)CCCCC2 | -14 | 3 | 2 | 1
CC(C)=CCC[C@H](C(=O)O)[C@@H]1CC[C@]2(C)C3=C(CC[C@@]12C)[C@@]1(C)CCC(=O)C(C)(C)C1CC3 (some centres undefined) | 13 | 0 | 6 | 38*
Oc1ccc2cc(Br)ccc2c1CN1CC=C(c2ccccc2)CC1 | 44* | 1 | 2 | 2
Cn1cc(CN2C[C@H]3C[C@H](C(=O)Nc4cccnc4)[C@@H](C2)O3)cn1 | 1 | -1 | 4 | 7
O=C1CSC(c2ccc(F)cc2)c2c(n(C3CCCCCC3)[nH]c2=O)N1 (centres undefined) | 83* | 4 | 22 | 11
CN(C)[C@@H]1C(=O)C(C(N)=O)=C(O)[C@@]2(O)C(=O)C3=C(O)c4c(O)cccc4[C@@](C)(O)C3[C@H](O)[C@@H]12 (some centres undefined) | 50* | 90* | 89* | 62*
Cc1cccc(COc2ccc(C3SCC(=O)Nc4n[nH]c(C)c43)cc2)c1 (centres undefined) | 86* | 8 | -24 | 7
CCc1cc2c(cc1-c1csc(C)n1)C(C)(C)CCC2(C)C | -6 | 0 | 5 | 3
O=C(Cc1cccc2ccccc12)N1CCN(Cc2nnnn2-c2cccc(F)c2)CC1 | 1 | 0 | 2 | 1
CCCCCCC(O)CCCCCC/C=C/[C@H](O)[C@@H](OC(C)=O)[C@H](O)[C@H](N)C(=O)O (some centres undefined) | -24 | -6 | -9 | -12
CC1Oc2cc3c(-c4c(O)cc(O)c5c(O)c6c(cc45)OC(C)C(C)C6=O)c(O)cc(O)c3c(O)c2C(=O)C1C (centres undefined) | 59* | 88* | 85* | 68*
CC(C)C1=C[C@H]2C[C@]3(C=O)[C@@H]4CC[C@@H](C)[C@H]4C[C@@]2(CO)[C@]13C(=O)O | -95 | -16 | -50 | -4
O=C(c1cc(Cl)c(Cl)[nH]1)c1cc(Cl)cc(Cl)c1O | 8 | -3 | -10 | 40*
COCCN1C[C@@H](C)[C@@]2(COCCN(C(=O)c3cccnc3)C2)C1 | 1 | -1 | -1 | 1
CCC(CC)n1[nH]c(=O)c2c1NC(=O)CSC2c1ccc2c(c1)OCO2 (centres undefined) | 43* | -1 | 10 | 5
Cn1c(=O)c2ncnnc2n(C)c1=O | 98* | 50* | -68 | 89*
O=C1CSC(c2ccc(Cl)cc2)c2c(n(C3CCCC3)[nH]c2=O)N1 (centres undefined) | 25 | 1 | 7 | 12
CC[C@@H]1[C@@H](C)O[C@@](O)([C@@H](C)[C@H](O)[C@H](C)[C@H]2OC(=O)/C=C/C=C/[C@H](C)[C@@H]([C@@H](C)[C@@H](O)[C@H](C)[C@@]3(O)C[C@@H](O[C@H]4C[C@H](O)[C@H](O)[C@H](C)O4)[C@H](CC)[C@@H](C)O3)OC(=O)/C=C/C=C/[C@@H]2C)C[C@H]1O[C@H]1C[C@H](O)[C@H](O)[C@H](C)O1 | -15 | 13 | 51* | 1
CCCCCC(O)c1c(O)cc2c(c1O)C(=O)c1c(O)cc(O)cc1C2=O (centres undefined) | -16 | 6 | -104 | 33*
